MsrA inhibitor: inhibits bovine methionine sulfoxide reductase A; purified bovine MsrA, absorbance read-out; inhibition, % at 15.5 µM; 360,000 tested, 0.75% active; in the data active means inhibition above about 4.5%;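 further: 0% = vehicle wells with enzyme and 100% = reference inhibitor wells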
NPR1 activator: GC-A (human) enzyme activation | P16066 | HEK293 GC-A cells, cGMP TR-FRET, EC30 ANP; 0% at EC30 ANP, 100% saturating ANP | activation, % at 10 µM | 370,000 tested, 0.14% active; in the data active means activation above about 40%
Target sequence (P16066 whole entry, looked up): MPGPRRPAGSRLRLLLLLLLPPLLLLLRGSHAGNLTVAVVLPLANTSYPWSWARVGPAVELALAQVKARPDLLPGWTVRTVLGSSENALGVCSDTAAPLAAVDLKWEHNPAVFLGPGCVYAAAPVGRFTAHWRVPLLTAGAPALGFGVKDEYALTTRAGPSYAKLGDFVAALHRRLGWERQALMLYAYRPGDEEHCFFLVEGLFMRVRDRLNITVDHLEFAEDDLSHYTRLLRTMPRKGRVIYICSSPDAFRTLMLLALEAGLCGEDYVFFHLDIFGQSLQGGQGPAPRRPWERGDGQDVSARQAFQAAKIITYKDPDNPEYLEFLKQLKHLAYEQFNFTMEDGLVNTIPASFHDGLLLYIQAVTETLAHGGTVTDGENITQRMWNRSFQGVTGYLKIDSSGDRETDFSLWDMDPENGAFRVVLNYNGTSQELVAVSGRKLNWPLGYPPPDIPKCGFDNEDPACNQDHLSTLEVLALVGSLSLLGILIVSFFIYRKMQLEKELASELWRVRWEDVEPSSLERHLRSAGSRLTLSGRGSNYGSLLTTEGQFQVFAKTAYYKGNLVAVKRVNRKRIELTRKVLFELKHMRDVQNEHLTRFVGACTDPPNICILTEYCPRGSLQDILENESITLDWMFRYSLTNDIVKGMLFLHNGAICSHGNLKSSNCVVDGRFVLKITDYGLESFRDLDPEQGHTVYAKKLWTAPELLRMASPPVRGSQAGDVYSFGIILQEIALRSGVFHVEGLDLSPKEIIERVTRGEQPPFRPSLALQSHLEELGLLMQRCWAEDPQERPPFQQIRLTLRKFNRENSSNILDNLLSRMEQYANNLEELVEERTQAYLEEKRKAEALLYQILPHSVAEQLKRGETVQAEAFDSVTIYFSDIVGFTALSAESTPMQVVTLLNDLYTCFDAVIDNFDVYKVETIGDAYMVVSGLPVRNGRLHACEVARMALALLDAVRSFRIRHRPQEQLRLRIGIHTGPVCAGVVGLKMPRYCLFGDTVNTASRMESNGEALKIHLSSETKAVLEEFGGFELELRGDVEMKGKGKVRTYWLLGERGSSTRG
NPR2 activator: GC-B (human) receptor activation. 370,000 tested, 0.11% active. AID 1920062. P20594. activation, % at 10 µM. HEK293-GC-B cells, CNP EC30, cGMP TR-FRET; 0% at EC30 CNP, 100% saturating CNP;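 active means activation at 10 µM reaching about 35% in either raw or pattern-adjusted values, limit read from the data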
HTR2A ag: agonists of mouse serotonin 5-HT2A receptor (HTR2A). P35363. CHO-K1 mHTR2A beta-arrestin complementation, luminescence; percent of 30 µM serotonin response. activation, % at 7.6 µM. 360,000 tested, 0.66% active. AID 624169;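 active means activation above a run cutoff, the mean activation of all tested compounds plus 3 SD, cut at about 14% in these data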;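 further: 0% = plate median of compound wells and 100% = 30 µM serotonin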
MsrA act: activates bovine MsrA enzyme; purified bovine MsrA, absorbance read-out; 360,000 tested, 0.3% active; activation, % at 10.6 µM; in the data active means activation above about 7.5%;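 further: 0% = vehicle and 100% = reference activator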
Numbers without * were called inactive. Shown are actives, neighbours in structure and some others; about 1.8% of the full set was active somewhere.

C/C(=N\NC(=O)c1ccc(F)cc1)c1ccc(N2CCOCC2)cc1 was read as MsrA inhibitor 2.0, NPR1 activator 0.6, NPR2 activator 8.7, HTR2A ag -0.4 and MsrA act -2.8.
CC(C)(C)C(=O)Cn1ncc(Cl)c(Cl)c1=O was read as MsrA inhibitor -0.3, NPR1 activator 42.2*, NPR2 activator -7.7, HTR2A ag 4.0 and MsrA act -13.6.
Oc1ccc2ccccc2c1N=Nc1ccccn1 was read as MsrA inhibitor 0.3, NPR1 activator -0.9, NPR2 activator -11.2, HTR2A ag -5.5 and MsrA act -6.3.
Screening COC(=O)[C@H](C(C)C)N(CCc1cn(Cc2ccccc2)nn1)S(=O)(=O)c1ccccc1Br returned NPR1 activator 0.4 and NPR2 activator 3.6.
For CCOc1ccc(C2CC=C(C(=O)O)CN2S(=O)(=O)c2ccc(C)cc2)cc1 (stereo not given) the results were NPR1 activator -0.8 and NPR2 activator -6.4.
For CC(/C=C/c1ccc(C)o1)=C\C(=O)O the results were MsrA inhibitor 2.3, NPR1 activator 2.7, NPR2 activator 7.0, HTR2A ag 1.0 and MsrA act 20.2*.
COc1ccc(C(=O)CSc2nnc(-c3ccccc3)n2-c2ccc(Cl)cc2)cc1 was read as NPR1 activator -7.5 and NPR2 activator -14.7.
O=C(CCN1CCCCC1)c1ccccc1 was read as MsrA inhibitor -1.3, NPR1 activator 62.0*, NPR2 activator -9.0, HTR2A ag 0.5 and MsrA act -11.3.
Screening CC(C)(C)S(=O)(=O)/C(C#N)=N/Nc1ccc(C#N)cc1 returned MsrA inhibitor 4.4, NPR1 activator -0.5, NPR2 activator 3.4, HTR2A ag 2.4 and MsrA act -4.2.
COC(=O)[C@H](C(C)C)N(CCc1cn(Cc2ccc(C)cc2)nn1)S(=O)(=O)c1ccccc1Br was read as NPR1 activator 0.4 and NPR2 activator 7.8.
Screening C=CC(=O)N1C/C(=C/c2ccc(F)cc2)C(=O)/C(=C\c2ccc(F)cc2)C1 returned MsrA inhibitor 5.1*, NPR1 activator 9.2, NPR2 activator 5.6, HTR2A ag -6.0 and MsrA act -5.7.
Screening N#CCOC(=O)/C=C/c1ccc2c(c1)OCO2 returned MsrA inhibitor 7.0*, NPR1 activator 3.0, NPR2 activator 2.4, HTR2A ag 4.1 and MsrA act -6.0.
O=S(=O)(Nc1cc(Sc2cccc3cccnc23)c(O)c2ccccc12)c1ccc(F)cc1 was read as MsrA inhibitor 2.4, NPR1 activator 7.3 and NPR2 activator 6.4.
COc1ccc(S(=O)(=O)Nc2cccc3ccc(O)cc23)cc1 was read as MsrA inhibitor -1.0, NPR1 activator -2.0, NPR2 activator -7.4, HTR2A ag 12.5 and MsrA act -9.4.
`COC(=O)c1nn(-c2ccccc2)c(Sc2ccc(C)cc2)c1/C=N/O` gave MsrA inhibitor -0.2, NPR1 activator 56.3*, NPR2 activator -9.3, HTR2A ag -5.1 and MsrA act -0.2.
For CCOC(=O)CNC(=O)N(C)[C@H]1C[C@H]2c3[nH]c4c(-c5cccc(C)c5)cccc4c3CCN2C(=O)[C@H]1[C@H](C)O the results were NPR1 activator -5.6 and NPR2 activator -12.5.
For Nc1ccccc1O the results were HTR2A ag 2.1 and MsrA act 9.4*.
Screening CCCCNC(=O)CCSc1nc2nc(C)cc(C)n2n1 returned NPR1 activator 0.8, NPR2 activator -1.9, HTR2A ag 3.9 and MsrA act 8.0*.
CC1CCN(c2nc(Cl)nc(Nc3ccc([N+](=O)[O-])cc3)n2)CC1 was read as MsrA inhibitor -0.4, NPR1 activator 67.2*, NPR2 activator -0.1, HTR2A ag -3.6 and MsrA act -3.5.
O=C(O)c1ccccc1C(=O)c1cccc2c(Br)cccc12 was read as MsrA inhibitor 0.2, NPR1 activator 57.6*, NPR2 activator 25.8, HTR2A ag -2.4 and MsrA act -3.4.
Screening Nc1nc2c(ncn2[C@@H]2O[C@H](C(=O)NC3CCCCC3)[C@@H](O)[C@H]2O)c(=O)[nH]1 returned MsrA inhibitor 0.1, NPR1 activator 13.7 and NPR2 activator 20.0.
For CC1=C(C(=O)N(C)C)CC(CC(=O)NC2CCCC2)C(=O)N1CCCN1CCCC1=O (stereo not given) the results were MsrA inhibitor 0.5, NPR1 activator 0.4, NPR2 activator 2.3, HTR2A ag 2.6 and MsrA act -9.1.
`CC1(Cc2ccc(C(F)(F)F)nc2)C(=O)Nc2cc(-c3ccccc3Cl)ccc21` (stereo not given) gave MsrA inhibitor 0.4, NPR1 activator 42.3*, NPR2 activator 1.6, HTR2A ag -6.0 and MsrA act -1.0.
Screening CCC1SC2=NC(C)=C(C(=O)OC)C(c3ccc(C(=O)OC)cc3)N2C1=O (stereo not given) returned MsrA inhibitor 1.5, NPR1 activator 1.2, NPR2 activator 1.8, HTR2A ag -2.1 and MsrA act -1.9.
Screening Cc1ccc(C(=O)/C=C/c2cn(CN3CCN(C)CC3)c3ccccc23)cc1 returned MsrA inhibitor 1.7, NPR1 activator 5.5, NPR2 activator -4.3, HTR2A ag -1.1 and MsrA act -1.5.
`CC1C(=O)N(Cc2cn(CCC3OCCCO3)nn2)CCS(=O)(=O)N1Cc1ccc(-c2ccc(Cl)cc2)cc1` (stereo not given) gave MsrA inhibitor -0.8, NPR1 activator 50.0*, NPR2 activator -3.9, HTR2A ag -2.3 and MsrA act -2.3.
`O=C1C=CC(=O)N1CCCCCCCCCCN1C(=O)C=CC1=O` gave MsrA inhibitor -0.1, NPR1 activator 29.9, NPR2 activator 44.3*, HTR2A ag -6.2 and MsrA act -1.0.
Screening COC(=O)c1cc(-c2ccc(C)c3ccccc23)c(=O)n2c1CCC2 returned NPR1 activator -0.2 and NPR2 activator 0.1.
For O=C(CSc1nc2ccc(Nc3nc(N4CCOCC4)nc(N4CCOCC4)n3)cc2s1)Nc1ccccc1 the results were MsrA inhibitor -0.6, NPR1 activator -0.5 and NPR2 activator 1.2.
Screening CN(C)C=Nc1ncc2c3ccccc3n(Cc3ccccc3)c2c1C#N returned MsrA inhibitor -1.6, NPR1 activator 45.7*, NPR2 activator 35.4*, HTR2A ag -0.4 and MsrA act -2.6.
For COc1cc(OC)c(-c2sc(Nc3ccccc3)n[n+]2-c2ccc(F)cc2)cc1OC the results were MsrA inhibitor 4.6*, NPR1 activator 0.6, NPR2 activator 2.4, HTR2A ag 3.7 and MsrA act -10.7.
Screening Cc1ccc(CN2CCCCC(NC(=O)c3ccc(-c4ccccc4)cc3)C2=O)cc1 (stereo not given) returned NPR1 activator 1.5 and NPR2 activator -3.2.
